Consider 19 molecules from PubChem BioAssay.

The nature of assay [1]: viability loss in pontine glioma line – cell-based, SU-DIPG-XVII, MIPE5.0, CellTiter-Glo, qHTS, dose response (AID 1347060).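 For AC50: cells exposed to compound for 48 hours before viability readout.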 The following applies: CellTiter-Glo ATP luminescence. (In ATP-based viability assays light output follows the ATP content of the culture.)
Assay [2] is described as follows: viability loss in pontine glioma line – cell-based, SU-DIPG-XIII, MIPE5.0, CellTiter-Glo, qHTS, dose response (AID 1347064; cut-off not given, nearly all actives have AC50 up to about 23 µM;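 for AC50: cells exposed to compound for 48 hours before the viability read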). The following applies: CellTiter-Glo ATP luminescence.
Assay [3] is described as follows: viability loss in pontine glioma line – cell-based, SU-DIPG-XXV, MIPE5.0, CellTiter-Glo, qHTS, dose response (AID 1347065).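 Note: cells exposed to compound for 48 hours before ATP readout.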 The following applies: CellTiter-Glo ATP luminescence.
Assay [4] is described as follows: JHH-DIPG-1 glioma cell viability, MIPE5.0 library, CellTiter-Glo luminescence, qHTS (AID 1347067).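 Note: cells exposed to compound for 48 hours before readout.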 Particulars: JHH-DIPG-1 glioma viability, CellTiter-Glo ATP luminescence.
Assay [5] is described as follows: growth inhibition of DIPG cells – cell-based, MIPE4.0 library, CellTiter-Glo luminescence, qHTS (AID 1347066; cut-off not given, nearly all actives have AC50 up to about 30 µM;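 note: cells exposed to compound for 48 hours before readout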). The following applies: SU-DIPG-VI viability, CellTiter-Glo ATP luminescence.
Assay [6] in a line: growth inhibition of DIPG cells – cell-based, MIPE5.0 library, qHTS (AID 1347068; cut-off not given, nearly all actives have IC50 up to about 30 µM). Particulars: SU-DIPG-XXV viability.
Assay [7] in a line: viability loss with induced miR-34 in A549 – imaging, A549 dox-inducible miR-34, nuclei and caspase counts, primary screen (AID 1347080;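 active = compounds whose cell count with miR-34 switched on is under 0.7 times the count with it off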). The following applies: A549 miR-34 inducible, Hoechst nuclei count, 48 h.
A short description of assay [8]: compounds altering HSF1 focus formation in cells – imaging, Selleck Cancer Library (AID 1347162; in the data active = plate-normalised HSF1 focus index below about 0.46). The following applies: human cells, HSF1 nuclear foci imaging, at 10 µM; SSMD: measured here: HSF1 foci SSMD mean; cell count: measured here: cell number; plate-normalised HSF1 focus index: stronger effect = lower value.
The nature of assay [9]: MELAS cybrid and Rieske KO viability enhancers – cell-based, MELAS cybrids, Rieske KO mouse fibroblasts, CellTiter-Glo, primary screen (AID 1508586;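 active = mean z-score across replicates of 1.96 or higher in either the MELAS or the Rieske mutant cell line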;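 note: z relative to plate mean and SD of compound and empty wells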). Particulars: low glucose.
Assay [10] can be described thus: drug combination growth inhibition, ovarian cancer – cell-based, oncology-focused library, rucaparib conditional, profiling panel (AID 1508598;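 active = normalized viability below 100% at a tested concentration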). Particulars: patient-derived ovarian cancer cells, CellTiter-Glo viability, 144 h, stronger effect = lower value.

SMILES strings stand for the structures. Inconclusive results are not listed. The source made the active and inactive calls. Unless noted, no cut-off is given here; in the data, nearly all actives have AC50 up to about 26 µM.

As for `CCCCN(CCCC)C(=O)CN1C[C@H](c2ccc3c(c2)OCO3)[C@@H](C(=O)O)[C@@H]1c1ccc(OC)cc1`, the call in assay [1], in [2], in [3] and in assay [4] was inactive.
By AC50 is commonly meant the concentration giving half of the maximal activity seen. Regarding `COc1cc(OC)cc(N(CCNC(C)C)c2ccc3ncc(-c4cnn(C)c4)nc3c2)c1`, the figures for the AC50 in assay [1], in [2] and in assay [3] were 0.0661 µM (active), 0.0661 µM (active) and 0.0833 µM (active), respectively.
As for `O=C(NOCCO)c1cc(CN2OCCCC2=O)c(F)c(F)c1Nc1ccc(I)cc1F`, the concentration at half-maximal activity (AC50) was 0.332 µM (active) in assay [1], 0.148 µM (active) in assay [2], 0.417 µM (active) in [3] and 0.148 µM (active) in assay [4].
On to `CN1C/C=C/CCOc2cccc(c2)-c2ccnc(n2)Nc2cccc(c2)C1`, for which the half-maximal activity concentration (AC50) in assay [1] is 0.0833 µM (active); in assay [2], 0.132 µM (active); in [3] it was 0.0934 µM (active); in [4] it was 0.166 µM (active).
For `O=C(NO)c1cnc(N2C[C@H]3C[C@@H]2CN3c2cc(C(F)(F)F)ccn2)nc1`, in that order: 2.63 µM (active), 1.18 µM (active), 0.742 µM (active) and 1.48 µM (active).
On the same counts, the results for `CC[C@@H](C)Nc1cc(C(=O)NC2CC3CCC(C2)N3c2ccc(C(=O)C3CC3)cn2)c(C)cc1C(N)=O` (stereo partly specified) are 0.148 µM (active), 0.209 µM (active), 0.186 µM (active) and 0.209 µM (active).
On the same counts, the results for `COc1ccc(-c2cc(C(O)C3CCCCN3)c3ccccc3n2)cc1` (stereo unspecified) are 20.9 µM (active), 16.6 µM (active), 29.5 µM (active) and 7.42 µM (active).
With `Cc1nc([C@](C)(O)CO)sc1-c1cnc(N)c(O[C@H](C)c2cc(F)ccc2-n2nccn2)c1`, the AC50 was 8.33 µM (active) in assay [1], 1.48 µM (active) in assay [2] and 2.63 µM (active) in assay [3].
`CCc1cc2c(c(OCC(F)(F)F)c(C(=O)NC3CCN(C(=O)CO)CC3)n2C)c(=O)n1CC(=O)c1ccccc1`: the molecule was called inactive in assay [1], in [2], in assay [3] and in assay [4].
In the case of `Cc1cc(-c2cc(OC(=O)c3ccccc3)ccc2Cl)cc2nnc(Nc3ccc(OCCN4CCCC4)cc3)nc12`, the concentration at half-maximal activity (AC50) in [1] is 5.12 µM (active); in [2] it was 7.23 µM (active); in assay [3], 5.12 µM (active); in [4], 5.12 µM (active).
`COc1cc(-c2nn(C3CCC(N4CCN(C(C)=O)CC4)CC3)c3ncnc(N)c23)ccc1NC(=O)c1cc2ccccc2n1C` (stereo unspecified): the AC50 was 3.72 µM (active) in assay [1], 7.42 µM (active) in [2], 4.17 µM (active) in assay [3] and 7.42 µM (active) in assay [4]. Further, the result in assay [5] and in assay [6] was inactive.
With `CCO[C@@H]1OC(=O)C[C@@H]1NC(=O)[C@@H]1CCCN1C(=O)[C@@H](NC(=O)c1ccc(N)c(Cl)c1)C(C)(C)C`, in assay [1], the AC50 is 23.5 µM (active). Moreover, the call in assay [2], in assay [3], in assay [5], in assay [4] and in [6] was inactive.
`CC(C)NC(=O)C1CCC(n2c(NC(=O)c3ccc(F)cc3)nc3ccc(CN4CCC(C(C)(C)O)CC4)cc32)CC1` (stereo unspecified): the results for the AC50 in assay [1], in assay [2] and in assay [3] were 9.1 µM (active), 7.23 µM (active) and 6.45 µM (active), respectively. Besides, in assay [4], the molecule was called inactive.
Usually viability stands for a read-out of living cells in per cent, often relative to untreated cells. Turning to `NC(=O)C1CCCc2c1[nH]c1ccc(Cl)cc21` (stereo unspecified), the result in [1], in assay [2], in [3], in [5], in assay [4] and in [6] was inactive. Further, the fold change in [7] (stronger effect = lower value, cell number ratio, induced over uninduced) was 1.01 (inactive); in assay [7] (measured here: relative caspase fold change +Dox/-Dox), 0.695. Moreover, the cell count in assay [7] (measured here: total cells with miR-34 induction, stronger effect = lower value) amounted to 7360; in assay [7] (measured here: total cells without miR-34 induction) it was 7260; in assay [8], 6830. In addition, the SSMD in assay [8] came out at 1.46. Further, the plate-normalised HSF1 focus index in assay [8] is 1.08 (inactive). The z-score was -0.456 (inactive) in [9] (MELAS cybrid survival, CellTiter-Glo 48 h, stronger effect = higher value) and -0.725 in assay [9] (Rieske KO mouse fibroblast survival, CellTiter-Glo 72 h). In addition, the viability in assay [10] (at 0.000305 µM, OCI-C5x cells, with rucaparib 10 µM, 100% = cells with rucaparib alone) is 114% (inactive); in [10] (at 0.000305 µM, OCI-C5x cells, without rucaparib) it was 113% (inactive); in assay [10] (at 0.000305 µM, OCI-P5x cells, with rucaparib 20 µM, 100% = cells with rucaparib alone) it was 92.1% (active); in assay [10] (at 0.000305 µM, OCI-P5x cells, without rucaparib), 96.9% (active); in assay [10] (at 0.00122 µM, OCI-C5x cells, with rucaparib 10 µM, 100% = cells with rucaparib alone), 118% (inactive); in assay [10] (at 0.00122 µM, OCI-C5x cells, without rucaparib) it was 119% (inactive). Also, the viability is 109% (inactive) in assay [10] (at 0.00122 µM, OCI-P5x cells, with rucaparib 20 µM, 100% = cells with rucaparib alone); 101% (inactive) in [10] (at 0.00122 µM, OCI-P5x cells, without rucaparib); 117% (inactive) in [10] (at 0.00488 µM, OCI-C5x cells, with rucaparib 10 µM, 100% = cells with rucaparib alone); 114% (inactive) in [10] (at 0.00488 µM, OCI-C5x cells, without rucaparib); 105% (inactive) in assay [10] (at 0.00488 µM, OCI-P5x cells, with rucaparib 20 µM, 100% = cells with rucaparib alone); 111% (inactive) in [10] (at 0.00488 µM, OCI-P5x cells, without rucaparib). Moreover, the viability in [10] (at 0.0195 µM, OCI-C5x cells, with rucaparib 10 µM, 100% = cells with rucaparib alone) was 106% (inactive); in [10] (at 0.0195 µM, OCI-C5x cells, without rucaparib), 115% (inactive); in assay [10] (at 0.0195 µM, OCI-P5x cells, with rucaparib 20 µM, 100% = cells with rucaparib alone), 109% (inactive); in assay [10] (at 0.0195 µM, OCI-P5x cells, without rucaparib), 116% (inactive); in assay [10] (at 0.0781 µM, OCI-C5x cells, with rucaparib 10 µM, 100% = cells with rucaparib alone), 113% (inactive); in assay [10] (at 0.0781 µM, OCI-C5x cells, without rucaparib), 112% (inactive). For the same molecule, the viability in assay [10] (at 0.0781 µM, OCI-P5x cells, with rucaparib 20 µM, 100% = cells with rucaparib alone) is 105% (inactive); in [10] (at 0.0781 µM, OCI-P5x cells, without rucaparib), 117% (inactive); in assay [10] (at 0.313 µM, OCI-C5x cells, with rucaparib 10 µM, 100% = cells with rucaparib alone) it was 112% (inactive); in assay [10] (at 0.313 µM, OCI-C5x cells, without rucaparib) it was 124% (inactive); in assay [10] (at 0.313 µM, OCI-P5x cells, with rucaparib 20 µM, 100% = cells with rucaparib alone) it was 105% (inactive); in [10] (at 0.313 µM, OCI-P5x cells, without rucaparib), 120% (inactive). In addition, the viability in [10] (at 1.25 µM, OCI-C5x cells, with rucaparib 10 µM, 100% = cells with rucaparib alone) is 109% (inactive); in assay [10] (at 1.25 µM, OCI-C5x cells, without rucaparib), 118% (inactive); in [10] (at 1.25 µM, OCI-P5x cells, with rucaparib 20 µM, 100% = cells with rucaparib alone), 107% (inactive); in assay [10] (at 1.25 µM, OCI-P5x cells, without rucaparib), 120% (inactive); in assay [10] (at 5 µM, OCI-C5x cells, with rucaparib 10 µM, 100% = cells with rucaparib alone), 100% (active); in [10] (at 5 µM, OCI-C5x cells, without rucaparib) it was 124% (inactive). Also, the viability was 95% (active) in assay [10] (at 5 µM, OCI-P5x cells, with rucaparib 20 µM, 100% = cells with rucaparib alone) and 114% (inactive) in assay [10] (at 5 µM, OCI-P5x cells, without rucaparib).
`NC(=O)c1cccc2c(NC(CN3CCC3)c3ccc(Cl)c(C(F)(F)F)c3)ncnc12` (stereo unspecified): the concentration at half-maximal activity (AC50) is 11.8 µM (active) in [1], 3.72 µM (active) in [2], 2.95 µM (active) in assay [3] and 11.8 µM (active) in assay [4].
As for `CCOc1cc(C(C)(C)C)ccc1C1=N[C@@](C)(c2ccc(Cl)cc2)[C@@](C)(c2ccc(Cl)cc2)N1C(=O)N1CCN(CC(=O)N2CCOCC2)CC1`, the AC50 in assay [1] is 11.5 µM (active); in assay [2] it was 14.5 µM (active); in [3], 10.3 µM (active).
Consider `OC1CCC(Nc2ncc3nc(Nc4c(F)cc(F)cc4F)n([C@@H]4CCOC4)c3n2)CC1` (stereo partly specified), for which the call in [1], in [2], in [3], in assay [5], in assay [4] and in assay [6] was inactive.
Turning to `CCCCOc1nc(N)c2c(n1)N(Cc1cccc(CN3CCCC3)c1)CC(=O)N2`, the outcome in assay [1], in assay [2] and in assay [3] was inactive.
`CCCCCCCOc1ccc(CCC(N)(CO)CO)cc1C(F)(F)F`: the AC50 is 8.33 µM (active) in assay [1], 8.33 µM (active) in assay [2], 9.34 µM (active) in [3] and 8.33 µM (active) in [4].
